# In the library only some 2.3% were active in any assay of this set; here they are far more common.
# CHO-K1 Ca antag = M1 antagonist counterscreen hit in parental CHO-K1 cells | ATP-induced calcium, Fluo-8 fluorescence | inhibition, % at 3 µM | 360,000 tested, 0.6% active | AID 602250;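 active = inhibition above a per-plate cutoff, the plate's mean sample inhibition plus 3 SD, cut at about 24% in these data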
# M1 PAM = human CHRM1 positive allosteric modulation | P11229 | CHO-K1 hM1, Fluo-8 calcium fluorescence, ACh EC20; 0% = ACh EC20, 100% = maximal ACh | activation, % at 3 µM | 360,000 tested, 0.088% active; in the data active = activation above about 19%, passing the limit was not always enough
# Target sequence (P11229 whole entry, looked up): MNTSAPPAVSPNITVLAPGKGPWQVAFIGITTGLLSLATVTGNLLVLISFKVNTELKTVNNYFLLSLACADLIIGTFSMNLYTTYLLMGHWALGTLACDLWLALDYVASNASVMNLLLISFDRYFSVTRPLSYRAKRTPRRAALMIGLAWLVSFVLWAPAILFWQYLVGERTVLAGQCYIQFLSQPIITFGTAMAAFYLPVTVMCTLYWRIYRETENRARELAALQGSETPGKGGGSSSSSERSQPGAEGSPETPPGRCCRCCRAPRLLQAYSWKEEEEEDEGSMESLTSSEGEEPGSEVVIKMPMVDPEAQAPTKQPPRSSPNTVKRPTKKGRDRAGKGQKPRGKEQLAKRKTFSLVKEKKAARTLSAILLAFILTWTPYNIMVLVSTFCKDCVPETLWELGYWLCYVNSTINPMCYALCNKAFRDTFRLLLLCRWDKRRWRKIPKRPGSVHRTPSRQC
# M1 ag = human M1 muscarinic receptor agonism; P11229; activation, % at 3 µM; CHO-K1 hM1, Fluo-8 calcium fluorescence, agonist mode; 0% DMSO, 100% acetylcholine EC100; 360,000 tested, 0.33% active;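 active = activation above the run's mean compound activation plus 3 SD, cut at about 16% in these data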;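 also: peak over basal fluorescence ratio within a 140 s kinetic read after compound addition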
# M1 ag parental = M1 agonist counterscreen hit in parental CHO-K1 cells | Fluo-8 calcium fluorescence; scaled to maximal ATP response, vehicle zero | activation, % at 3 µM | 360,000 tested, 0.48% active; in the data active = activation above about 15%;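 also: untransfected CHO-K1 host cells lacking M1 receptor as counterscreen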
# CHRM1 antagonist = blocks human M1 muscarinic receptor | AID 588852 | 360,000 tested, 1.3% active | P11229 | CHO-K1 hM1, Fluo-8 calcium fluorescence, ACh EC80 antagonist | inhibition, % at 3 µM;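 active = percent inhibition above its own plate's cutoff, namely the mean of that plate's compound wells plus 3 SD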;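 also: peak over basal fluorescence ratio during 140 s after agonist addition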
# CHO-K1 Ca PAM = nonselective activator or artifact in parental CHO-K1 calcium assay | ATP EC20, Fluo-8 calcium fluorescence; 0% at ATP EC20, 100% at ATP max | activation, % at 3 µM | 360,000 tested, 0.02% active | AID 602247;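 active = activation above the run cutoff, the mean activation of all test compounds plus 3 SD, cut at about 40% in these data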;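 also: peak over basal fluorescence ratio in a 140 s read after ATP addition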
# Numbers stand for hits; – = inactive.
SMILES,CHO-K1 Ca antag,M1 PAM,M1 ag,M1 ag parental,CHRM1 antagonist,CHO-K1 Ca PAM
OC(CC#CCN1CCOCC1)(c1ccccc1)c1ccccc1,–,–,–,–,–,–
Cc1cc(OCCn2ccnc2)cc(C(C)C)c1,–,–,–,–,73.7,–
COc1ccc(Br)cc1CSC(=N)N,–,–,–,–,–,–
O=C(N/N=C\c1ccc(COc2ccc([N+](=O)[O-])cc2)o1)c1cccc(Cl)c1,–,–,–,–,–,–
COc1ccc2c(c1OC)C(=O)N1c3ccccc3C(=O)N(c3ccc(F)cc3)C21 (stereo not drawn),–,–,–,–,25,–
CCOC(=O)c1ccc[n+](CC(=O)c2ccc(NC(=O)c3ccccc3)cc2)c1,–,–,–,–,–,–
COc1cc(/C=C/C(=O)OCC(=O)N2c3ccccc3NC(=O)C2(C)C)cc(OC)c1OC,–,–,–,–,33.5,–
COCCCNc1c2c3c(cccc3[nH]c1=O)C(=O)c1ccccc1-2,56,–,264,285,71,–
Cc1ccc(/C=N/Nc2nc(C)cc(C)n2)cc1,–,–,–,–,–,–
O=C(COC(=O)c1cc[n+]([O-])cc1)Nc1cc([N+](=O)[O-])ccc1Cl,–,–,–,–,–,–
CN(C)C(C)(C)C#CCC(c1ccccc1)c1ccccc1,–,–,–,–,87,–
CC(C)NS(=O)(=O)c1ccc(OCC(=O)N2CCN(c3ccccc3)CC2)cc1,–,–,–,–,–,–
CCOP(=O)(OCC)C(NC(=O)Nc1ccc(Cl)cc1)c1ccccc1 (stereo not drawn),–,–,–,–,–,–
C[C@H]1CN([C@@H](C)CO)C(=O)c2cc(Br)cnc2O[C@H]1CN(C)C(=O)C1CCC1,–,–,–,–,–,–
C=CCn1c(-c2cc(-c3ccccc3)sc2N)n[nH]c1=S,–,–,–,–,–,–
Fc1ccc(N2CCN(C3=Nc4cccc5cccc3c45)CC2)cc1,–,–,–,–,87.9,–
O=C(CN1CCC(O)CC1)N1c2ccccc2C=Cc2ccccc21,–,–,–,–,47,–
CCOc1ccc(C2C(C#N)=C(N)SC(N)=C2C#N)c(OCC)c1,–,–,18,–,–,–
NC(=O)CCN1CCN(Cc2nc(C(c3ccccc3)c3ccccc3)no2)CC1,–,–,–,–,29,–
O=C(Nc1cccc(-c2cnc3ccccc3n2)c1)c1cccc(NC(=O)c2ccco2)c1,31,–,–,–,35,–
CN(C)c1nc(N)c2nccnc2n1,–,–,–,–,–,–
Cc1ccc(-n2cc(C(C)(C)C)[nH]c2=S)cc1,25.6,–,–,–,–,–
O=c1c2ccccc2sn1-c1ccccc1,–,–,–,–,–,–
C=CCn1c(C)cc(C(=O)CSc2nc3ccccc3[nH]2)c1C,–,–,–,17.7,38.5,–
Cc1ccc(-c2nn(-c3ccccc3)cc2C(=O)Nc2ccc(C)c(S(=O)(=O)N3CCOCC3)c2)cc1,24.5,–,–,–,–,–
SMILES,CHO-K1 Ca antag,M1 PAM,M1 ag,M1 ag parental,CHRM1 antagonist,CHO-K1 Ca PAM
CC(O)(c1ccncc1)c1nc(-c2cccc(C(F)(F)F)c2)cs1 (stereo not drawn),–,–,–,–,30,–
CC1(CCc2ccc3c(c2)OCO3)NCCc2c1[nH]c1ccccc21 (stereo not drawn),–,–,–,21,–,–
COCC1CCN(C(=O)c2cc(COc3ccc(F)cc3Cl)on2)C1 (stereo not drawn),–,–,–,–,–,–
Fc1ccccc1CNc1ncnc2sccc12,–,–,–,–,–,–
CCOC(=O)c1cnc2c(-c3ccccc3OC)c(C)nn2c1C,–,–,–,–,–,–
COc1ccc([N+](=O)[O-])cc1NC(=O)c1cn(-c2ccc(Cl)cc2)c(=O)c2ccccc12,–,–,–,–,–,–
CN1CC=C2C(C#N)=C(N)C(C#N)(C#N)C(CCc3ccccc3)C2C1 (stereo not drawn),–,–,–,–,–,–
